Activity calls are given as the source filed them.
Experiments:
[1] = system: PRMT1 (protein arginine N-methyltransferase 1); experiment: small molecules binding arginine methyltransferase PRMT1 – biochemical, small-molecule microarray, 635 nm fluorescence, primary screen (AID 1088); details: higher = more signal;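 note: binding of Prmt1 protein to compounds spotted on small-molecule microarray slides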
[2] = growth effects on S. cerevisiae YJM789 – YJM789 clinical isolate, OD600, 24 h, basal, primary screen (AID 1089); details: higher = more signal, called active from +8 up or from −8 down;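 note: growth of clinical yeast isolate S. cerevisiae YJM 789 seeded 1000 cells per well; test concentration not given here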
[3] = S. pombe growth modifiers, basal conditions – strain 972, OD600, 24 h, no modulator, primary screen (AID 1090);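 note: basal condition with compound alone and no growth modifier present; test concentration not given here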; details: S. pombe 972 growth, higher = more signal, called active from +8 up or from −8 down
[4] = budding yeast growth modifiers under rapamycin – strain BY4716, OD600, 96 h, primary screen (AID 1091); note: test concentration not given here; details: S. cerevisiae BY4716 + rapamycin, higher = more signal, called active from +8 up or from −8 down
[5] = biological target: Torsin-1A-interacting protein 2 (Homo sapiens) (UniProt Q8NFQ8); experiment: small molecules binding lysate-expressed LULL1 – cell lysate, human LULL1 lysate, 635/667 nm fluorescence, primary screen (AID 1092); details: small-molecule microarray, hLULL1 lysate binding, 635 nm fluorescence; higher = more signal;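 note: probe is lysate of COS7 cells overexpressing human LULL1; score merges per-feature 667 nm fluorescence with signal-to-noise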
Torsin-1A-interacting protein 2 (Homo sapiens), sequence (Q8NFQ8 whole entry, looked up): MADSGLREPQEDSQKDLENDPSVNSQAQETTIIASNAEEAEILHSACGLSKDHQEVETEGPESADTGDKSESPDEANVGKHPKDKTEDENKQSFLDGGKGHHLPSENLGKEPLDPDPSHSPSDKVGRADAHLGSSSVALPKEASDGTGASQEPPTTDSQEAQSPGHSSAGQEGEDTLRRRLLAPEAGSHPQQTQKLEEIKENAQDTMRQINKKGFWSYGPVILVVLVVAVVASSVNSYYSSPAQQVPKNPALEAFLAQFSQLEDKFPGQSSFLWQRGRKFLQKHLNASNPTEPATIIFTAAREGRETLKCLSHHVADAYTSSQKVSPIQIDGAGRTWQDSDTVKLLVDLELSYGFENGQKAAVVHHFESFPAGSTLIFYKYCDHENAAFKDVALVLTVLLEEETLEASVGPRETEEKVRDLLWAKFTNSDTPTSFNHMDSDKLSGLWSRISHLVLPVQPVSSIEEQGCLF

[6] = optical density change of DRC41 E. coli – strain DRC41, OD650, 24 h, E. coli filamentation project, primary screen (AID 1093);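 note: MC1000 strain lacking acrAB efflux and sulA so SOS filamentation is blocked; test concentration not given here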; details: E. coli DRC41 growth, higher = more signal, called active from +8 up or from −8 down
[7] = probe aLefty2 binding to arrayed compounds – biochemical, biotinylated probe, 635/667 nm fluorescence, primary screen (AID 1094); details: small-molecule microarray, higher = more signal;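 note: score merges spot fluorescence near 667 nm with spot signal-to-noise ratio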
[8] = system: Noggin (protein binding on small-molecule microarray); experiment: small molecules binding Noggin protein – biochemical, 635/667 nm fluorescence, primary screen (AID 1095); details: 635 nm fluorescence, higher = more signal;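 note: score merges 667 nm feature fluorescence with signal to noise over triplicate slides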
[9] = biological target: Neurogenic locus notch homolog protein 3 (Homo sapiens) (UniProt Q9UM47); experiment: small molecules binding NOTCH3 protein – biochemical, 635/667 nm fluorescence, primary screen (AID 1096); details: small-molecule microarray, 635 nm fluorescence, higher = more signal
Neurogenic locus notch homolog protein 3 (Homo sapiens), sequence (Q9UM47 whole entry, looked up): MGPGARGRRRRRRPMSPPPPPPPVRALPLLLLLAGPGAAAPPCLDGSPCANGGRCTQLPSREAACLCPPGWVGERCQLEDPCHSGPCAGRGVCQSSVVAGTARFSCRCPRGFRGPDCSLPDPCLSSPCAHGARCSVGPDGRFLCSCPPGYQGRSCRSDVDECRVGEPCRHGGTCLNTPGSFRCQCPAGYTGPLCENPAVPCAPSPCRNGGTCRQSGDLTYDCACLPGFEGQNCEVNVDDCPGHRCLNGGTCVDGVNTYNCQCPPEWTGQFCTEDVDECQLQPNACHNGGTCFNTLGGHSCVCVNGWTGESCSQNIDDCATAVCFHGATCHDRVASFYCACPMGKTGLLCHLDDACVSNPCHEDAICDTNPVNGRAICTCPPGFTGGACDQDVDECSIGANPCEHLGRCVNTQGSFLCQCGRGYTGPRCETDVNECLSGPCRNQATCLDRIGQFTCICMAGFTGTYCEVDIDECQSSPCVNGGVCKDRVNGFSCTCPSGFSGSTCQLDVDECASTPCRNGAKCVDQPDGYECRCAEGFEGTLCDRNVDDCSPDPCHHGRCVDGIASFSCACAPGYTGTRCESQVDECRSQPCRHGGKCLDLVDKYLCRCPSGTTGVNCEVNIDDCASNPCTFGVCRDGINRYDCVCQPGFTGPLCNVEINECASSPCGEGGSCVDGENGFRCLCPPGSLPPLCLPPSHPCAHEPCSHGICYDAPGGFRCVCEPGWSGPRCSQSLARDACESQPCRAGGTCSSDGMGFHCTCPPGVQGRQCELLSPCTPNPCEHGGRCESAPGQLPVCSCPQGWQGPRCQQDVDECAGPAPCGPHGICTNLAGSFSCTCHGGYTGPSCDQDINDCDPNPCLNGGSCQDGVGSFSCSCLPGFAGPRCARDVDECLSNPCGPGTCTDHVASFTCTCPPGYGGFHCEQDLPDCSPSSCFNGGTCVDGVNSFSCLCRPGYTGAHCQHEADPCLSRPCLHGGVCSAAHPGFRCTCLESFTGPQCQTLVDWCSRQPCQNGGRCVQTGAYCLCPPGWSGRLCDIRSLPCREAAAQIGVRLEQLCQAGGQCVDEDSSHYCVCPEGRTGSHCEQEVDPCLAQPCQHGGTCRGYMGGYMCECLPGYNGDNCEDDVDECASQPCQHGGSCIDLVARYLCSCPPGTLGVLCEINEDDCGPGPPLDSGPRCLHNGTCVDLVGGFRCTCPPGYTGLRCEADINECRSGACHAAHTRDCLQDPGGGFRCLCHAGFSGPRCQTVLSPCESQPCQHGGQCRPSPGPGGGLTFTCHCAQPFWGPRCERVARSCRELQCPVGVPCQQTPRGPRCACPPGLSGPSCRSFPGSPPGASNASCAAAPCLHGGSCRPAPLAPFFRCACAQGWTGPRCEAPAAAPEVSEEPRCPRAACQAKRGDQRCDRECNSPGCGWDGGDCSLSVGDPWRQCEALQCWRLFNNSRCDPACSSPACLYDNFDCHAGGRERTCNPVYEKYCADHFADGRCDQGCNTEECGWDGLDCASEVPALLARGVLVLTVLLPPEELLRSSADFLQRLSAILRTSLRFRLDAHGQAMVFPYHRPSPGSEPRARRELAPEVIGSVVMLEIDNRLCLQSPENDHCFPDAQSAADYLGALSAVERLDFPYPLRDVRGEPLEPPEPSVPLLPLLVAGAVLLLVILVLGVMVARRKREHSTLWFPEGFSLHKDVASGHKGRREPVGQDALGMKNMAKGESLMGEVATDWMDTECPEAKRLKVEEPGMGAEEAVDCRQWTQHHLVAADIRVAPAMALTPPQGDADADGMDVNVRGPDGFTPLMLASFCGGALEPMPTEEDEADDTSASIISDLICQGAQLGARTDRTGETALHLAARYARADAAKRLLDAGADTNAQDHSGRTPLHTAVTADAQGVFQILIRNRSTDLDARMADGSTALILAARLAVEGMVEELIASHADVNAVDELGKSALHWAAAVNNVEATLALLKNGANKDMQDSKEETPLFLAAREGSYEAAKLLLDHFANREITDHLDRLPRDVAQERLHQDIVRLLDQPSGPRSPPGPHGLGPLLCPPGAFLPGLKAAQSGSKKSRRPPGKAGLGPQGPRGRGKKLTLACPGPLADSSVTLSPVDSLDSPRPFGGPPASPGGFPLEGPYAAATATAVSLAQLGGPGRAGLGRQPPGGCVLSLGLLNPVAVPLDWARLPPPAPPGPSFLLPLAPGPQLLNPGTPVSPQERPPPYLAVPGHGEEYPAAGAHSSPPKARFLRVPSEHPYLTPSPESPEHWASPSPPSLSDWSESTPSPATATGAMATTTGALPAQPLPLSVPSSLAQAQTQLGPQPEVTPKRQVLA

[10] = probe aEGFR binding to arrayed compounds – biochemical, biotinylated probe, 635/667 nm fluorescence, primary screen (AID 1097); details: small-molecule microarray, higher = more signal;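 note: probe is a biotinylated anti-EGFR antibody binding compounds printed on slides; score combines fluorescence near 667 nm and signal to noise of each spot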

| SMILES | composite z-score [1] | z-score [2] | z-score [3] | z-score [4] | composite z-score [5] | z-score [6] | composite z-score [7] | composite z-score [8] | composite z-score [9] | composite z-score [10] |
| --- | --- | --- | --- | --- | --- | --- | --- | --- | --- | --- |
| CO[C@H]1O[C@H](CO)[C@@H](OC(=O)Nc2ccc(Oc3ccccc3)cc2)[C@H](OC(=O)Nc2ccccc2-c2ccccc2)[C@H]1OC(=O)Nc1ccccc1-c1ccccc1 | 1.54 | 3.07 (inactive) | 1.84 (inactive) | 0.792 (inactive) | 3.28 | 2.45 (inactive) | 0.218 | 1.23 | 1.06 | 0.242 |
| CCC(=O)[C@]12O[C@@]3([C@@H]4C(=O)OCC[C@@H]41)N(Cc1ccccc1)C(C)=C(C(=O)OC)[C@@H](c1ccccc1)N3C2=O | 0.131 | -0.641 (inactive) | -1.16 (inactive) | -1.17 (inactive) | -0.417 | 0.151 (inactive) | -0.143 | -1.66 | -0.406 | -0.246 |
| CCCCCCc1nc(-c2cc(C)c(OC)c(C)c2)cc2c1[Si](C(C)C)(C(C)C)O[C@H]2c1ccccc1 | -0.118 | 0.955 (inactive) | 0.659 (inactive) | -0.558 (inactive) | -0.685 | -0.54 (inactive) | -0.107 | -0.346 | -0.496 | -0.168 |
| CCC1=C2CN(Cc3ccccc3Br)[C@@H]([C@@H](O)Cc3ccccc3)C2C=CCC1 (stereo not given in full) | 1.24 | -0.828 (inactive) | -5.56 (inactive) | -1.13 (inactive) | 2.11 | 0.777 (inactive) | -0.125 | 0.515 | 1.05 | -0.0981 |
| COCCOC(=O)N1C(=O)[C@@]2(c3cc(C#CCCO)ccc31)[C@H](c1ccc(OCCO)cc1)N1[C@H](c3ccccc3)[C@H](c3ccccc3)OC(=O)[C@H]1[C@@H]2C(=O)NC[C@H](O)c1ccccc1 | 1.54 | 1.99 (inactive) | 1.98 (inactive) | 5.45 (inactive) | 2.54 | 1.3 (inactive) | -0.116 | 1.6 | 1.07 | -0.0286 |
| COCCOC(=O)N1C(=O)[C@@]2(c3cc(C#CCNC(N)=O)ccc31)[C@H](c1ccc(OCCO)cc1)N1[C@H](c3ccccc3)[C@H](c3ccccc3)OC(=O)[C@H]1[C@@H]2C(=O)Nc1nc2ccccc2s1 | 0.75 | 1.55 (inactive) | 1.11 (inactive) | 3.55 (inactive) | 0.376 | 2.56 (inactive) | 0.162 | 0.895 | 0.865 | 0.0894 |
| C=CC[C@]1(C(=O)N2CCCCC2)N=C(c2ccc(OCCCO)cc2)O[C@H]1c1ccccc1N=[N+]=[N-] | 1.58 | -0.534 (inactive) | -1.18 (inactive) | 0.946 (inactive) | 3.44 | 0.208 (inactive) | 0.619 | 1.17 | 1.08 | 0.561 |
| Cc1ccc(N2C(=O)c3ccccc3[C@](C)(C(=O)O)[C@@H]2c2ccc(CO)cc2)nc1 | -1.11 | 0.508 (inactive) | -0.633 (inactive) | 0.653 (inactive) | -1.18 | 1.62 (inactive) | -0.15 | -2.06 | -1.17 | -0.427 |
| CC(c1ccccc1)C(O)C1C=CC2C(=O)N(C)C(=O)C2N1N(c1ccccc1)c1ccccc1 (stereo not given) | 0.396 | 0.414 (inactive) | 0.184 (inactive) | 1.27 (inactive) | 1.65 | -1.1 (inactive) | 0.424 | -0.959 | 0.363 | -0.0322 |
| O=C(O)[C@@H]1Cc2c([nH]c3ccccc23)[C@@H](c2ccccc2)N1 | -0.645 | -0.0524 (inactive) | -0.474 (inactive) | -0.731 (inactive) | 0.249 | 0.294 (inactive) | -0.106 | 0.483 | 0.46 | -0.046 |
| COC(=O)[C@@]1(Cc2ccccc2)[C@H]2c3cc(C(=O)N4CCCC4)n(CCN4CNCC4=O)c3C[C@H]2CN1C(=O)c1ccccc1 | -0.337 | -0.465 (inactive) | 0.826 (inactive) | -0.153 (inactive) | 1.93 | -0.0756 (inactive) | 0.154 | -0.113 | 0.494 | -0.013 |
| Cc1ccc(S[C@]2(C(=O)NC(C)C)CC(=O)N(C3Cc4ccccc4C3)[C@@H]2c2ccc(CO)cc2)cc1 | 1.53 | 0.106 (inactive) | -1.65 (inactive) | -0.517 (inactive) | 2.95 | -2.16 (inactive) | -0.222 | -0.0057 | 0.506 | -0.308 |
| Cc1ccc(N2C(=O)c3ccccc3[C@@H](C(=O)NCc3ccccc3)[C@@H]2c2ccc(CO)cc2)nc1 | -0.363 | 0.938 (inactive) | -0.242 (inactive) | 0.76 (inactive) | 1.39 | 1.29 (inactive) | 0.306 | 0.0163 | -0.763 | -0.166 |
| COC(=O)[C@@]1(Cc2ccc(OC)cc2)[C@H]2c3cc(C(=O)N(C)C)n(CCc4ccc(OC)c(Br)c4)c3C[C@H]2CN1C(=O)c1ccccc1 | 1.17 | 0.557 (inactive) | 0.236 (inactive) | 2.82 (inactive) | 3.33 | -0.76 (inactive) | 0.903 | -0.54 | 1.01 | 0.674 |
| COC(=O)[C@@]1(Cc2ccccc2CN=[N+]=[N-])N=C(c2ccc(OCCCO)cc2)O[C@H]1c1ccccc1N=[N+]=[N-] | 1.42 | 0.763 (inactive) | 2.17 (inactive) | 36 (active) | 2.18 | 0.0738 (inactive) | -0.184 | 0.0678 | 0.698 | -0.0372 |
| O=C/C=C/c1ccccc1Cl | -0.284 | 1.68 (inactive) | -11 (active) | -0.6 (inactive) | 0.54 | 0.0791 (inactive) | -0.0336 | -0.479 | -0.709 | -0.18 |
| Cc1ccc(S[C@]2(C(=O)NC(C)C)CC(=O)N(Cc3cc(C(F)(F)F)cc(C(F)(F)F)c3)[C@@H]2c2ccc(CO)cc2I)cc1 | 1.26 | -0.698 (inactive) | -2.47 (inactive) | 1.2 (inactive) | 2.04 | 0.715 (inactive) | -0.0544 | -0.147 | -0.513 | -0.317 |
| COCCOC(=O)N1C(=O)[C@@]2(c3cc(C#CC4=CCCCC4)ccc31)[C@H](c1ccc(O)cc1)N1[C@H](c3ccccc3)[C@H](c3ccccc3)OC(=O)[C@H]1[C@@H]2C(=O)N1CCCCCCC1 | 1.57 | 0.2 (inactive) | -1.06 (inactive) | 0.776 (inactive) | 2.11 | 2.01 (inactive) | 0.367 | 1.42 | 1.13 | 0.0143 |
| CC(C)[Si]1(C(C)C)OCc2cc(C3CC3)nc(-c3ccccc3)c21 | 0.168 | -0.604 (inactive) | -3.7 (inactive) | -1.39 (inactive) | -0.431 | 2.13 (inactive) | -0.142 | -0.246 | -0.802 | -0.216 |
| C=CC[C@@]1(C(=O)NCC(O)CO)N=C(c2ccc(OCCCO)cc2)O[C@@H]1c1ccccc1CN=[N+]=[N-] (stereo not given in full) | 1.18 | -0.785 (inactive) | -1.42 (inactive) | -1.04 (inactive) | 3.84 | 1.52 (inactive) | -0.147 | -0.265 | -0.216 | -0.152 |
| C[C@]1(C(=O)NCc2ccccc2)c2ccccc2C(=O)N(Cc2cc(C(F)(F)F)cc(C(F)(F)F)c2)[C@H]1c1ccc(CO)cc1 | 1.58 | -2 (inactive) | -3.22 (inactive) | -2.11 (inactive) | 1.51 | 2.13 (inactive) | 0.339 | 0.583 | 0.655 | 0.18 |
| [N-]=[N+]=NCc1ccccc1C[C@@]1(C(=O)O)N=C(c2ccc(OCCCO)cc2)O[C@@H]1c1ccccc1N=[N+]=[N-] | 1.51 | -0.41 (inactive) | -1.02 (inactive) | -0.85 (inactive) | 3.16 | 0.602 (inactive) | 0.0189 | 0.0183 | 1.03 | 0.0316 |
| [N-]=[N+]=NCc1ccccc1[C@H]1OC(c2ccc(OCCCO)cc2)=N[C@@]1(Cc1ccccc1N=[N+]=[N-])C(=O)NCc1ccccc1 | 1.4 | 0.0182 (inactive) | 1.98 (inactive) | 11.8 (active) | 2.69 | 0.0275 (inactive) | 0.232 | 0.159 | 0.867 | 0.223 |
| [N-]=[N+]=NCc1ccccc1C[C@]1(C(N)=O)N=C(c2ccc(OCCCO)cc2)O[C@H]1c1ccccc1CN=[N+]=[N-] | 1.32 | -2.38 (inactive) | -2.11 (inactive) | -0.525 (inactive) | 3 | -0.0236 (inactive) | 0.544 | 0.0263 | 0.904 | 0.145 |
| C[C@H]1C2[C@H](Cc3ccccc3)NC(=O)[C@]23C(=O)N[C@H](Cc2ccccc2)C(=O)N[C@@H](Cc2ccccc2)C(=O)NC/C=C\C/C=C/C3[C@@H]2O[C@]12C (stereo not given in full) | -0.0599 | -0.371 (inactive) | -0.246 (inactive) | -0.639 (inactive) | 0.168 | 1.25 (inactive) | -0.0882 | -0.152 | 0.367 | -0.113 |
| CCOC(=O)C1=C[C@@H](c2ccccc2)N(S(=O)(=O)c2ccc(C)cc2)[C@H]1c1ccc(F)cc1 | 1.56 | 0.575 (inactive) | 2.18 (inactive) | 2.39 (inactive) | 3.06 | -0.382 (inactive) | -0.0141 | 0.512 | 1.09 | 0.0624 |
| CO[C@]12C=C(Br)[C@@H](C[C@@H]1c1ccccc1)[C@@]1(CO1)C2=O | -0.167 | -0.0474 (inactive) | -4.38 (inactive) | -0.208 (inactive) | -0.132 | 2.43 (inactive) | -0.2 | 0.706 | 0.243 | -0.14 |
| CCCC[C@@H]1C[C@H]1[C@@H](NC(=O)c1ccccc1)c1ccccc1C(F)(F)F | 1.03 | 0.261 (inactive) | 0.367 (inactive) | 0.0237 (inactive) | 3.38 | 0.151 (inactive) | 0.198 | 0.0984 | 0.961 | -0.123 |
| C[C@H]1COC(=O)[C@@H]2CCCN2C(=O)[C@@H](C)COC(=O)[C@@H]2CCCN2C1=O | -0.8 | -0.173 (inactive) | -0.649 (inactive) | -1.65 (inactive) | -0.863 | 0.493 (inactive) | -0.175 | 0.381 | -0.493 | -0.071 |

Source: PubChem BioAssay
